According to PubChem BioAssay AID1159580 (chemical genetic matrix, 2015):
Values joined by “and” are separate entries in the source; they are usually repeats but may differ in a detail not shown here. Equal entries are not always repeated. Out of some 5,500 compounds screened, about 2,000 (36%) were called active. Inconclusive results (about 18%) are left out. No stated cut-off is given here; in the data, active means normalized growth mostly below about 0.91 (no sharp cut-off); inconclusive means no clear call, values can overlap the other calls; inactive means mostly above about 0.92. The list shows a part of the results.

Assay: chemical genetic growth profiling, strain panel (AID 1159580);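 further: tested at 20 µM; growth read once vehicle control cultures reached saturation at 30 °C; 1 = growth at the plate median or of vehicle wells; lower values mean less growth of the strain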
Settings: S. cerevisiae deletion strains, growth OD

Measured: normalized growth

COC(=O)C[C@H]1C(C)(C)C2(O)OC34CC2C(=O)[C@]1(C)C3CC[C@]1(C)C4=CC(=O)O[C@H]1c1ccoc1 (some centres not stated)
inactive: locus YAL013W, strain DEP1, active compounds read low 1.01 | locus YAL021C, strain ccr4, active compounds read low 0.99 | locus YAL026C, strain drs2, active compounds read low 0.998 | locus YAL030W, strain snc1, active compounds read low 0.99 | locus YBL061C, strain skt5, active compounds read low 0.999 | locus YBR009C, strain hhf1, active compounds read low 1.01 | locus YBR021W, strain FUR4, active compounds read low 0.976 | locus YBR023C, strain chs3, active compounds read low 0.99 | locus YBR171W, strain sec66, active compounds read low 0.973 | locus YBR229C, strain ROT2, active compounds read low 1.01 | locus YBR231C, strain swc5, active compounds read low 0.986 | locus YBR279W, strain paf1, active compounds read low 0.998 | locus YCL011C, strain gbp2, active compounds read low 0.978 | locus YCL016C, strain dcc1, active compounds read low 1 | locus YCL029C, strain bik1, active compounds read low 1.01 | locus YCL061C, strain MRC1, active compounds read low 1.02 | locus YCL069W, strain vba3, active compounds read low 0.977 | locus YCR088W, strain abp1, active compounds read low 0.978 | locus YDL005C, strain med2, active compounds read low 0.991 | locus YDL035C, strain GPR1, active compounds read low 1 | locus YDL040C, strain nat1, active compounds read low 0.973 | locus YDL074C, strain BRE1, active compounds read low 1.01 | locus YDL101C, strain DUN1, active compounds read low 1 | locus YDL134C, strain PPH21, active compounds read low 1.01 | locus YDL185W, strain tfp1, active compounds read low 1.01 | locus YDL192W, strain arf1, active compounds read low 1.01 | locus YDR001C, strain nth1, active compounds read low 0.991 | locus YDR069C, strain doa4, active compounds read low 0.988 | locus YDR101C, strain arx1, active compounds read low 1.01 | locus YDR137W, strain rgp1, active compounds read low 1.03 | locus YDR150W, strain NUM1, active compounds read low 0.993 | locus YDR159W, strain sac3, active compounds read low 0.973 | locus YDR162C, strain NBP2, active compounds read low 1.02 | locus YDR195W, strain ref2 0.963 | locus YDR297W, strain sur2, active compounds read low 0.994 | locus YDR318W, strain mcm21, active compounds read low 1 | locus YDR334W, strain swr1, active compounds read low 0.975 | locus YDR335W, strain msn5, active compounds read low 0.983 | locus YDR388W, active compounds read low 1 | locus YDR392W, strain spt3, active compounds read low 0.952 | locus YDR502C, strain sam2, active compounds read low 0.994 | locus YEL003W, strain gim4, active compounds read low 0.992 | locus YEL037C, strain rad23, active compounds read low 0.98 | locus YEL061C, strain CIN8 (second series), active compounds read low 0.972 | locus YER015W, strain faa2, active compounds read low 0.996 | locus YER016W, strain bim1, active compounds read low 0.984 | locus YER110C, active compounds read low 1.02 | locus YER111C, strain swi4, active compounds read low 0.985 | locus YER155C, strain BEM2 (second series), active compounds read low 0.993 | locus YER155C, strain BEM2, active compounds read low 0.992 | locus YER167W, strain BCK2, active compounds read low 0.996 | locus YFR010W, strain ubp6, active compounds read low 0.974 | locus YGL078C, strain dbp3, active compounds read low 1.02 | locus YGL086W, strain mad1, active compounds read low 0.99 | locus YGL167C, strain pmr1, active compounds read low 1 | locus YGL173C, strain kem1, active compounds read low 0.988 | locus YGL227W, strain vid30, active compounds read low 0.983 | locus YGL240W, strain doc1, active compounds read low 0.971 | locus YGL248W, strain PDE1, active compounds read low 1.01 | locus YGL253W, strain hxk2, active compounds read low 0.968 | locus YGR135W, strain pre9, active compounds read low 1.01 | locus YGR252W, strain gcn5, active compounds read low 1.05 | locus YHR013C, strain ard1, active compounds read low 0.988 | locus YHR027C, strain rpn1, active compounds read low 0.99 | locus YHR030C, strain SLT2, active compounds read low 1 and 0.968 | locus YHR079C, strain IRE1 (second series), active compounds read low 1.01 | locus YHR079C, strain IRE1, active compounds read low 0.972 | locus YHR094C, strain hxt1, active compounds read low 1.02 | locus YHR129C, strain ARP1, active compounds read low 1 | locus YHR142W, strain chs7, active compounds read low 0.975 | locus YHR200W, strain rpn10, active compounds read low 1 | locus YIL066C, strain RNR3, active compounds read low 1.01 | locus YIL073C, strain SPO22, active compounds read low 1.01 | locus YIL125W, strain kgd1, active compounds read low 1.01 | locus YIR030C, strain dcg1, active compounds read low 1.01 | locus YJL092W, strain hpr5, active compounds read low 0.98 | locus YJL095W, strain BCK1 (second series), active compounds read low 0.988 | locus YJL095W, strain BCK1, active compounds read low 0.982 and 0.98 | locus YJL115W, strain asf1, active compounds read low 0.984 | locus YJL129C, strain trk1, active compounds read low 1 | locus YJL134W, strain LCB3, active compounds read low 1 | locus YJL154C, strain vps35, active compounds read low 0.989 | locus YJL164C, strain tpk1, active compounds read low 1 | locus YJL166W, strain qcr8, active compounds read low 0.986 | locus YJL168C, strain set2, active compounds read low 0.996 | locus YJL187C, strain SWE1 (second series), active compounds read low 1.01 | locus YJL187C, strain SWE1, active compounds read low 1.01
